Laboratory results from PubChem BioAssay AID722 (NMMLSC, 2007).
Hit rate of the full screen: of about 1,300 compounds, about 40 (3%) were called active. Many of the other results were omitted from the sample, so actives are more common in it than they were. Values without a mark were called inactive. Rule as the data show it: active = inhibition above about 30%; inactive = the rest.

Target: fMet-Leu-Phe receptor (Homo sapiens) (UniProt P21462)
Experiment: FPR1 fluorescent ligand binding inhibitors, primary screen, cell-based, flow cytometry, SAR analysis (AID 722)
Conditions: FPR-expressing cells, stronger effect = higher value, concentration not given here

fMet-Leu-Phe receptor (Homo sapiens), sequence (P21462 whole entry, looked up): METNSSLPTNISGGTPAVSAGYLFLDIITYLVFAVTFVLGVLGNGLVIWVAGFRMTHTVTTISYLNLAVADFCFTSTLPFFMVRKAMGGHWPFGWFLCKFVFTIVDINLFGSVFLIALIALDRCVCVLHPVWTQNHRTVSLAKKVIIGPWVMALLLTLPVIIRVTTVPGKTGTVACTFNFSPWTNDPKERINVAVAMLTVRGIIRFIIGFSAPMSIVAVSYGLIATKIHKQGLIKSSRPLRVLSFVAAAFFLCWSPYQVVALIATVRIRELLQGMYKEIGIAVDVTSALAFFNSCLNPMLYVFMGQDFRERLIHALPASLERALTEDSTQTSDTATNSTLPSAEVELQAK

SMILES	inhibition
CCc1c(C)nc2c(-c3ccc(OC)cc3)c(C)[nH]n2c1=O	12.9%
O=C1C(=O)N(CCO)C(c2cccc(F)c2)/C1=C(/O)c1ccccc1 (configuration not stated)	-7.5%
COC(=O)c1sc(N2C(=O)C(O)=C(C(=O)c3cc4ccccc4o3)C2c2ccc(OC)cc2)nc1C (configuration not stated)	3.6%
Cc1ccc(C)c(NC(=O)Cn2c(-c3nonc3N)nc3ccccc32)c1	5.3%
CCOC(=O)c1c(NC(=O)Cc2ccccc2)sc2c1CCCCC2	-0.4%
O=C(C(Cc1ccccc1)N1Cc2ccccc2C1=O)N1CCCCCC1 (configuration not stated)	0.8%
O=C1C(=O)N(CCc2c[nH]c3ccccc23)C(c2ccc(Cl)cc2)/C1=C(/O)c1ccc(F)cc1 (configuration not stated)	1.5%
COc1ccc(C2C(C(=O)c3cccs3)=C(O)C(=O)N2CCCN2CCOCC2)cc1 (configuration not stated)	6.5%
CCc1cc2c(=O)c(-c3nc4ccccc4s3)c(C)oc2cc1OC(C)=O	4%
COc1ccc(OC)c(C2/C(=C(\O)c3ccccc3)C(=O)C(=O)N2c2nc3ccccc3s2)c1 (configuration not stated)	-1.7%
COc1ccc(C2C(C(=O)c3cccs3)=C(O)C(=O)N2CCN2CCOCC2)c(OC)c1 (configuration not stated)	62% (active)
COc1ccc(C2C(C(=O)c3cccs3)=C(O)C(=O)N2CCCn2ccnc2)c(OC)c1 (configuration not stated)	1.7%
Cc1oc2cc(OCC(=O)O)ccc2c(=O)c1-c1ccc2c(c1)OCCO2	3.2%
CCc1c(C)sc(NC(=O)c2cccc(F)c2)c1C(=O)OC	-9.8%
CCOc1ccccc1C(=O)N(Cc1ccco1)Cc1ccco1	-4.7%
COc1ccc(C2/C(=C(/O)c3ccccc3)C(=O)C(=O)N2CCO)c(OC)c1 (configuration not stated)	-12.1%
CCOC(=O)c1c(NC(=O)c2cc(C)no2)sc(C)c1C	2.2%
COc1ccc(C2/C(=C(\O)c3ccc(F)cc3)C(=O)C(=O)N2c2nnc(C)s2)cc1 (configuration not stated)	4.6%
O=C(C1=C(O)C(=O)N(CCCn2ccnc2)C1c1cccc(Br)c1)c1ccco1 (configuration not stated)	0.3%
O=C1C(=O)N(c2nncs2)C(c2ccc(F)cc2)/C1=C(\O)c1ccccc1 (configuration not stated)	5.9%
Cc1ccc(/C(O)=C2\C(=O)C(=O)NC2c2ccc(F)cc2)cc1 (configuration not stated)	10%
O=C(O)COc1ccc(N2C(=O)C(=O)/C(=C(\O)c3ccccc3)C2c2cccc(F)c2)cc1 (configuration not stated)	-6.1%
COc1ccc(Cn2c(=S)[nH]c3cc4ccccc4cc3c2=O)cc1	-2.8%

SMILES	inhibition
COc1ccc(/C(O)=C2/C(=O)C(=O)N(c3ccc(C)c(Br)c3)C2c2cccc(F)c2)cc1 (configuration not stated)	20.6%
COc1ccccc1C1/C(=C(\O)c2ccc(C)cc2)C(=O)C(=O)N1Cc1cccnc1 (configuration not stated)	-4.4%
Cc1cc(N2C(=O)CSC2c2ccccc2F)ccc1Br (configuration not stated)	0.4%
COCCCN1C(=O)C(=O)/C(=C(/O)c2ccccc2)C1c1ccc2c(c1)OCO2 (configuration not stated)	-1.2%
CCOc1ccc(/C(O)=C2\C(=O)C(=O)N(CCN3CCOCC3)C2c2ccc(Br)cc2)c(C)c1 (configuration not stated)	-1.7%
COC(=O)c1ccc(C2C(C(C)=O)=C(O)C(=O)N2c2ccc(OCC(=O)O)cc2)cc1 (configuration not stated)	2.2%
COc1ccc2c(=O)c(-c3ccccc3)c(C(F)(F)F)oc2c1C	-2.4%
COc1ccc(C2/C(=C(\O)c3ccccc3)C(=O)C(=O)N2c2cccc(Cl)c2)c(OC)c1 (configuration not stated)	47.6% (active)
O=C1NC(c2cccc(F)c2)/C(=C(/O)c2ccc(Br)cc2)C1=O (configuration not stated)	17%
CCOC(=O)C(C#N)C(c1ccc2c(c1)OCO2)c1ccccc1OC (configuration not stated)	-0.7%
COc1ccc(C2/C(=C(\O)c3ccccc3)C(=O)C(=O)N2c2ccc(C)c(Cl)c2)c(OC)c1 (configuration not stated)	-4.3%
Cc1nnc(N2C(=O)C(=O)/C(=C(/O)c3ccc(F)cc3)C2c2cccc(Oc3ccccc3)c2)s1 (configuration not stated)	-8.8%
CC(C)(C)c1ccc(C2/C(=C(\O)c3ccccc3)C(=O)C(=O)N2Cc2cccnc2)cc1 (configuration not stated)	-8.3%
CC(C)c1ccc(C2/C(=C(\O)c3ccc(F)cc3)C(=O)C(=O)N2CCCN2CCOCC2)cc1 (configuration not stated)	-6%
COc1cccc(C(=O)/C=C(\Nc2sc3c(c2C#N)CCC3)C(=O)O)c1	-24.9%
COc1cccc(C(=O)N(Cc2ccco2)Cc2ccccc2F)c1	-2.3%
COc1ccc(C2CC(=O)C3=C(C2)NC(=O)CC3c2cccs2)cc1OC (configuration not stated)	-3.3%
Cn1c(NCCO)nc2c1c(=O)n(Cc1ccc(F)cc1)c(=O)n2C	-9.2%
COc1ccc(C2C(C(C)=O)=C(O)C(=O)N2Cc2ccco2)cc1OC (configuration not stated)	1.8%
CC(C)C(=O)N(Cc1ccco1)S(=O)(=O)c1cccc2cccnc12	82.2% (active)
COc1ccc(NC(=O)C(NC(=O)Cc2cccs2)c2ccccc2)cc1 (configuration not stated)	-2.6%
O=C(C1=C(O)C(=O)N(c2nncs2)C1c1ccccc1F)c1cccs1 (configuration not stated)	-6.8%
O=C(C1=C(O)C(=O)N(CCCN2CCOCC2)C1c1cccnc1)c1ccco1 (configuration not stated)	-9.2%

SMILES	inhibition
CC(=O)C1=C(O)C(=O)N(CCc2c(C)[nH]c3ccccc23)C1c1cccc([N+](=O)[O-])c1 (configuration not stated)	9.3%
O=C(C1=C(O)C(=O)N(CC2CCCO2)C1c1cccs1)c1ccco1 (configuration not stated)	-9.5%
CCc1cc2c(=O)c(-c3nc4ccccc4n3C)c(C)oc2cc1OC(C)=O	78.9% (active)
O=C1OC(c2ccccc2F)/C(=C(/O)c2ccccc2)C1=O (configuration not stated)	2.1%
COc1ccc(C2/C(=C(\O)c3ccccc3)C(=O)C(=O)N2CCCn2ccnc2)c(OC)c1 (configuration not stated)	79.1% (active)
Cc1cccc(C2CC(=O)NC3=C2C(=O)CC(c2cccs2)C3)c1 (configuration not stated)	33.7% (active)
COc1cccc(OC)c1C(=O)Oc1ccc2c(=O)c(-c3ccc(Cl)cc3)c(C(F)(F)F)oc2c1	4.7%
COc1cc(C2C(C(=O)c3cc4ccccc4o3)=C(O)C(=O)N2CCN(C)C)cc(OC)c1OC (configuration not stated)	-6.9%
O=C1C(=O)N(CCN2CCOCC2)C(c2ccc(Cl)cc2)/C1=C(\O)c1ccc(F)cc1 (configuration not stated)	-8.1%
O=C1NC(c2ccc(Br)cc2)/C(=C(\O)c2ccc(Cl)cc2)C1=O (configuration not stated)	46.3% (active)
COc1cc(C2C(C(C)=O)=C(O)C(=O)N2c2ccc(Br)cc2)ccc1O (configuration not stated)	35.8% (active)
COc1ccc(/C(O)=C2/C(=O)C(=O)N(CCc3c(C)[nH]c4ccccc34)C2c2ccc(Cl)cc2)cc1 (configuration not stated)	4.2%
O=C(O)CCCN1C(=O)C(=O)/C(=C(/O)c2ccccc2)C1c1ccc(F)cc1 (configuration not stated)	5.5%
O=C1CSC(c2ccc(Br)cc2)N1c1cccc(Cl)c1 (configuration not stated)	2.7%
CCOC(=O)c1cc2ccccc2n1CC(=O)c1ccccc1	-0.2%
COCCCN1C(=O)C(=O)/C(=C(/O)c2ccc(C)cc2)C1c1cc(OC)ccc1OC (configuration not stated)	0.2%
COc1cccc(C2C(C(=O)c3cccs3)=C(O)C(=O)N2CCc2ccccc2)c1 (configuration not stated)	15.8%
CC(C)c1ccc(C2/C(=C(\O)c3ccccc3)C(=O)C(=O)N2Cc2cccnc2)cc1 (configuration not stated)	40.5% (active)
CC(C)(C)c1ccc(C2/C(=C(\O)c3ccc(F)cc3)C(=O)C(=O)N2Cc2cccnc2)cc1 (configuration not stated)	-1.6%
COc1ccc(/C(O)=C2/C(=O)C(=O)N(CCc3c[nH]c4ccccc34)C2c2ccc(C(C)C)cc2)cc1 (configuration not stated)	43.8% (active)
COc1cc(C2C(C(=O)c3cc4ccccc4o3)=C(O)C(=O)N2CCN(C)C)ccc1O (configuration not stated)	88.7% (active)
O=C(C1=C(O)C(=O)N(CCCn2ccnc2)C1c1cccnc1)c1cccs1 (configuration not stated)	3.5%
COCCN1C(=O)C(=O)/C(=C(/O)c2ccccc2)C1c1cc(OC)ccc1OC (configuration not stated)	69.8% (active)

SMILES	inhibition
COc1ccc(C2C(C(=O)c3cc4ccccc4o3)=C(O)C(=O)N2CCN(C)C)cc1OC (configuration not stated)	66.9% (active)
CCOC(=O)c1c(NC(=O)c2ccc(F)cc2)sc(C)c1C	-3.4%
COc1cccc(N(Cc2nnc3n2CCCCC3)C(=O)Nc2ccccc2)c1	-7.8%
CCOc1ccc(C2/C(=C(/O)c3ccc(Cl)cc3)C(=O)C(=O)N2c2ccc(C)c(Br)c2)cc1 (configuration not stated)	-0.6%
COc1ccc(C2NC(=O)C(=O)/C2=C(\O)c2ccc(Cl)cc2)cc1 (configuration not stated)	-4.8%
COc1ccc(C2SCC(=O)N2c2ccc(Br)cc2)cc1 (configuration not stated)	1.9%
O=C1CC(c2cccc(F)c2)C2=C(CC(c3cccs3)CC2=O)N1 (configuration not stated)	-6.6%
O=C(C1=C(O)C(=O)N(CCc2ccccc2)C1c1ccc([N+](=O)[O-])cc1)c1cccs1 (configuration not stated)	-7.4%
CN1C(=O)C(=O)/C(=C(\O)c2ccc(Cl)cc2)C1c1ccc(Cl)cc1 (configuration not stated)	-3.2%
COCCCN1C(=O)C(=O)/C(=C(/O)c2ccc(C)cc2)C1c1ccc(C(C)C)cc1 (configuration not stated)	2.7%
COc1ccc(C2C(C(=O)c3cccs3)=C(O)C(=O)N2Cc2cccnc2)cc1 (configuration not stated)	-9.5%
COc1ccc(C(=O)Oc2ccc3c(=O)c(-c4ccc(OC)c(OC)c4)c(C(F)(F)F)oc3c2)cc1	9.4%
CCCCc1c(O)nc(SCCN(C)C)n(-c2ccccc2)c1=O	-1%
COc1ccc(OC)c(NC(=O)C(C)n2sc3ccccc3c2=O)c1 (configuration not stated)	2.2%
COc1ccc(C2C(C(=O)c3ccco3)=C(O)C(=O)N2CCN2CCOCC2)cc1 (configuration not stated)	2.9%
O=C1CSC(c2cccc(F)c2)N1c1c(F)cccc1F (configuration not stated)	0.4%
N#CCn1c(=O)n(Cc2ccccc2)c(=O)c2oc3ccccc3c21	-0.8%
COc1ccccc1-c1c(C(F)(F)F)oc2cc(OC(=O)c3ccco3)ccc2c1=O	59% (active)
CCc1ccc(CN(Cc2ccco2)C(=O)c2ccccc2)cc1	2.2%
CCCC(=O)N1CCc2cc(OC)c(OC)cc2C1COc1ccc(OC)cc1 (configuration not stated)	-2.3%
COc1ccc(-c2c(C(F)(F)F)oc3cc(OC(=O)c4ccc(C)cc4)ccc3c2=O)cc1OC	-0.2%
Cc1ccccc1NC(=S)N(Cc1ccco1)C(C)c1ccccn1 (configuration not stated)	-1%
COc1cc(C)c2c(=O)c(Oc3ccccc3)c(C(F)(F)F)oc2c1	4.2%
